# Test results as given in ChEMBL document CHEMBL1201862, “PubChem BioAssay data set” (2004).
# Among all 400,000 compounds or so, about 2,100 (0.53%) were called active. About 14% were inconclusive and are not listed. No rule for the calls is given here. Shown is part of a subset that was picked to be rich in actives.
# Target: Ataxin-2 (Homo sapiens) (UniProt Q99700)
# Assay: qHTS for Inhibitors of ATXN expression.
# Format: functional
# Ataxin-2 (Homo sapiens), sequence (Q99700 whole entry): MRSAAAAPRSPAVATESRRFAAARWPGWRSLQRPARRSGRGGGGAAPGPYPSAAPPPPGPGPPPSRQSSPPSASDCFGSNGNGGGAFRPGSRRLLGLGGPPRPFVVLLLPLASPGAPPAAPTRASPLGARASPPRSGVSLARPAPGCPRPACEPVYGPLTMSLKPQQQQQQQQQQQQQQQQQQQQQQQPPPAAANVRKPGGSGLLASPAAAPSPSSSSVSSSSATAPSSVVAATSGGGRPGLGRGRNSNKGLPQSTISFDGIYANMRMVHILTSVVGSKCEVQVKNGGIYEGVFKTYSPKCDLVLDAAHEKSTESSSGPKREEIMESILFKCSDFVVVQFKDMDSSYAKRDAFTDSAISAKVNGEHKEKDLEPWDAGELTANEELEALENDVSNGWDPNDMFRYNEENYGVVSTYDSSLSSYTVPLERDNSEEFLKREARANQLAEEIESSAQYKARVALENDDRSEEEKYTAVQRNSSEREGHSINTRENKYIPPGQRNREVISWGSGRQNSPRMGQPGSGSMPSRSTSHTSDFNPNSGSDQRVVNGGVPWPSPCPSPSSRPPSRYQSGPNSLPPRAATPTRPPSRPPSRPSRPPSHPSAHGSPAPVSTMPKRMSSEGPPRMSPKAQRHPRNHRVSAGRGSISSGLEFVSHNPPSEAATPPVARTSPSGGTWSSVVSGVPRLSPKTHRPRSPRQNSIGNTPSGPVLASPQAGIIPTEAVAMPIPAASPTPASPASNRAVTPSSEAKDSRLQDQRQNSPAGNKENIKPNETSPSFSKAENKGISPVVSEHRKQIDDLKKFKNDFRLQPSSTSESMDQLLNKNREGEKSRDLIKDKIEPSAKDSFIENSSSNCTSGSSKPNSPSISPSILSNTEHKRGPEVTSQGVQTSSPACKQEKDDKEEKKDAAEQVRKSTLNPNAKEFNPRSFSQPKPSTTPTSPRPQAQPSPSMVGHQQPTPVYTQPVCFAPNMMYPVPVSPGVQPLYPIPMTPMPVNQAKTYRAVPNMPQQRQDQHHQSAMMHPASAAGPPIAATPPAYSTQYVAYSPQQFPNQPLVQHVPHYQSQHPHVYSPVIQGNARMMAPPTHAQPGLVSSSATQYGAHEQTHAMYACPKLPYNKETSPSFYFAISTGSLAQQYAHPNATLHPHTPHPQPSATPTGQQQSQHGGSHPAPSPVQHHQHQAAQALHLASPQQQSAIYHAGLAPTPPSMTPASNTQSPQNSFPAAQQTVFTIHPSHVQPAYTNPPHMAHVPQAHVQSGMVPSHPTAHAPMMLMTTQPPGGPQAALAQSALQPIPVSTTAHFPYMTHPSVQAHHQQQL
row,SMILES,Potency
1,CCCCCCCCN1C(=O)[C@H](CC(=O)NCC2CCCCC2)C[C@@]2(C(=O)OC)CCCCC=C12,25.1 µM (active)
2,CC1CCCN(Cc2c(O)ccc3c2O/C(=C\c2ccco2)C3=O)C1 (centres undefined),inactive
3,COc1ccc(C2C=C(c3ccc(C)c(C)c3)Nc3ncnn32)c(OC)c1OC (centres undefined),inactive
4,Cc1ccc(S(=O)(=O)/N=C2\C=C(Nc3cccc(C(=O)O)c3)C(=O)c3ccccc32)c(C)c1,28.2 µM (active)
5,COC(=O)CC1C(=O)NCCN1C(=O)CSc1nc2ccccc2c(=O)n1CC(C)C (centres undefined),inactive
6,Cc1ccc(C2=NN=C(c3ccccc3)c3ncccc3N2)cc1,inactive
7,CCCN(CCC)C(=O)CSc1c2c(nc3ccc(Cl)cc13)CCCC2,39.8 µM (active)
8,CCOc1ccc(C2C(C(=O)OC)=CN(C(C)c3ccccc3)C=C2C(=O)OC)cc1 (centres undefined),inactive
9,CC(C)CC(N)c1csc(NC(=O)Nc2ccccc2Cc2ccccc2)n1 (centres undefined),22.4 µM (active)
10,CCCCc1c(-c2cccc(F)c2)ncn1CCc1ccccc1OC,39.8 µM (active)
11,N#C/C(=C(/O)COC(=O)c1ccccc1O)c1nc2ccccc2s1,inactive
12,COc1ccc(C2CC(c3ccccc3)=NN2c2ccc(Cl)c(C(=O)O)c2)cc1 (centres undefined),inactive
13,COc1ccc(CCN2C(=O)CS/C2=N/NC(=O)c2ccccc2F)cc1OC,inactive
14,O=C1c2ccccc2C(Nc2ccc(Cl)cn2)N1c1cccnc1 (centres undefined),inactive
15,O=C(CCl)NN1C(=O)NC(c2ccccc2)(c2ccccc2)C1=O,26.7 µM (active)
16,CCc1cc2c(CN3CCN(C)CC3)cc(=O)oc2cc1O,inactive
17,CCOC(=O)C1(Cc2cccc(Cl)c2)CCCN(C(=O)CCSC)C1 (centres undefined),inactive
18,O=C(O)c1cc(-c2ccc(/C=C3\NC(=O)N(c4ccc(Cl)cc4)C3=O)o2)ccc1Cl,inactive
19,Cc1cc(/C=C(\C#N)C(=O)NCc2cccs2)c(C)[nH]1,inactive
20,COC(=O)c1scc(C)c1NC(=O)c1ccc(Cl)cc1,inactive
21,CCn1c(C(C)NC(C)=O)nc2ccccc21 (centres undefined),inactive
22,Cc1c2c(=O)n(-c3nc4ccccc4s3)nc-2cc(O)n1Cc1ccccc1,inactive

row,SMILES,Potency
1,Cc1snc(SCC(=O)c2ccc(F)cc2)c1C#N,inactive
2,Cc1ccccc1NC(=O)CN1C(=O)S/C(=C\c2ccc(-c3cc(C(=O)O)ccc3C)o2)C1=O,inactive
3,COCCn1c(N)c(C(=O)NCc2cccs2)c2nc3ccccc3nc21,inactive
4,Brc1ccccc1-c1nnc(SCc2nc3ccccc3s2)o1,inactive
5,O=C(NCCCN1CCCC1=O)C1CCN(S(=O)(=O)c2ccccc2)CC1,inactive
6,CC(=O)Nc1cccc(NC(=O)CSc2ncc(C(=O)Nc3ccccc3)c(=O)n2C)c1,39.8 µM (active)
7,C/C(=N\NC(=O)COc1ccccc1-c1ccccc1)c1ccccn1,6.7 µM (active)
8,N#CC1=C(N)N2C(=C(C#N)C1c1ccc(Br)cc1)Nc1ccccc12 (centres undefined),inactive
9,COc1cccc(C2C3=C(O)CC(C)(C)CC3=Nc3cc(OC)c(OC)cc32)c1 (centres undefined),inactive
10,COCCn1/c(=N/C(=O)c2cc(-c3cccs3)nc3ccccc23)sc2cc(S(N)(=O)=O)ccc21,inactive
11,CCOc1ccccc1NC(=O)Cn1ncc2ccc([N+](=O)[O-])cc21,inactive
12,CCOC(=O)C(CC(=O)O)NCc1ccco1 (centres undefined),inactive
13,COC(=O)c1ccc(/C=N/Nc2nc(C)c(C)s2)cc1,inactive
14,O=c1cc(-c2ccccc2)c2ccc3c(c2o1)CN(Cc1cccc(Cl)c1)CO3,inactive
15,Nc1c(C(=O)Nc2ccccc2Br)sc2nc(-c3cccs3)ccc12,inactive
16,COc1cc(/C=C/C(=O)N2C(=O)c3cccc(N)c3C2=O)cc(OC)c1OC,inactive
17,Cc1ccc(SC2=C(Sc3ccc(C)cc3)C(=O)c3ccccc3C2=O)cc1,inactive
18,CCCCCCn1c(=O)n2n(c1=O)[C@@H]1CN(S(=O)(=O)c3ccc(C)cc3)C[C@]1(O)[C@@H](OC(=O)NC1CCCC1)C2,44.7 µM (active)
19,CCOC(=O)c1c(NC(C)=O)sc2c(OCC(O)CNC(C)(C)C)c(Br)ccc12 (centres undefined),39.8 µM (active)
20,O=C(CN1C(=O)NC2(CCOc3ccccc32)C1=O)Nc1ccc(F)c(F)c1F (centres undefined),inactive
21,CCOc1ccc(NC(=O)/C(=C/Nc2ccccc2)C(C)=O)cc1,inactive
22,C=C1C(=O)OC2CC1C(O)CC(C)=CCCC(C)=CC(O)CC2C (centres undefined),15 µM (active)

row,SMILES,Potency
1,COc1ccc(C(CNC(=O)COc2c(C)cc(C)cc2C)N2CCOCC2)cc1 (centres undefined),inactive
2,COc1cc2c(cc1OC)CN(C1CCC(C(C)(C)C)CC1)CC2 (centres undefined),inactive
3,NS(=O)(=O)c1ccc(NCc2cnc3ccccc3c2)cc1,inactive
4,COc1cc(C(=O)Nc2nc(-c3ccc(Cl)cc3)c(C)s2)ccc1OCC(=O)Nc1ccc(F)cc1,35.5 µM (active)
5,COc1ccc(-c2c(C)nn3c(N4CCOCC4)cc(C)nc23)cc1OC,inactive
6,Cn1c(Cl)cnc1C(O)(c1ccccc1)c1ccccc1,inactive
7,COC(=O)c1cc(-n2cccc2)ccc1N1CCOCC1,inactive
8,COCCCNC(=S)N/N=C/c1ccc(O)cc1O,inactive
9,Cc1ccsc1C(=O)N1CCN(c2ccccn2)CC1,inactive
10,CCN(CC)C(=O)c1cccc(-c2csc(C(C)(O)c3ccc(OC)cc3)n2)c1 (centres undefined),15.8 µM (active)
11,Cc1ccc(CSc2nnc(SCC(=O)N/N=C/c3c[nH]c4ccccc34)s2)cc1,5.97 µM (active)
12,c1ccc(N2CC3COc4ccccc4C3=N2)cc1 (centres undefined),inactive
13,O=C(C1CCN(c2ncnc3c2nc2n3CCCCC2)CC1)N1CCN(c2ccc(F)cc2)CC1,22.4 µM (active)
14,COc1ccc(N2CCN(C(=O)COC(=O)CCc3ccccc3)CC2)cc1,inactive
15,Cc1ccc(-c2ccc(/C=C3\SC(N4CCOCC4)=NC3=O)o2)cc1,inactive
16,Cc1cccc(OCC(O)Cn2ccnc2C)c1 (centres undefined),inactive
17,COc1cccc(/C=C/c2ccc3cccc(O)c3n2)c1OC,inactive
18,COCC(C)OC(=O)c1c(N)n(CCCN2CCOCC2)c2nc3ccccc3nc12 (centres undefined),inactive
19,COC(=O)c1ccc2nc(C3CCCCC3)c(CC(C)(C)C)n2c1,39.8 µM (active)
20,CCN(CC)C(=O)C1=C(C)N(Cc2ccc(C(C)(C)C)cc2)C(=O)C(CC(=O)NCCCCc2ccccc2)C1 (centres undefined),35.5 µM (active)
